Records with an inconclusive call do not appear. Calls of active or inactive are those of the source. Unless noted, the call rests on the fitted dose curve; in most records, active means well fitted curve in the direction sought with a large enough effect in the repeat runs; inconclusive means weak or mixed curves; inactive means no such curve, though single readings can be large; an effect the other way counts as inactive or inconclusive.
Legend:
[1] = qHTS assay to identify small molecule agonists of the TGF-beta/Smad signaling pathway - cell viability counter screen (AID 1346829); settings: SBE-bla HEK293T viability, CellTiter-Glo luminescence, 5 h; series mostly up to 76.8 µM; further: top concentration of the series differs between compounds; nearly all actives have a fitted effect of over 45% in size
Summary of the method: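 Tox21 qHTS format: SBE-bla HEK 293T cells treated with DMSO-dissolved compounds for 5 hr; CellTiter-Glo luminescence after 30 min at room temperature.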

[2] = qHTS assay to identify small molecule agonists of the TGF-beta/Smad signaling pathway (AID 1346859; active means well fitted activation curve with a large enough effect in the signal ratio in the repeat runs, not every such curve was filed as active; the % refers to the signal ratio); settings: SBE-bla HEK293T, TGF-beta/Smad beta-lactamase reporter, 5 h; series mostly up to 76.8 µM
Summary of the method: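 Each well held 4,000 SBE-bla HEK 293T cells incubated overnight before compound addition; 5 hr later the cleavable FRET substrate went on for 2 hr at room temperature, and fluorescence was read at two emissions.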

[3] = Human pregnane X receptor (PXR) small molecule agonists, qHTS cell viability counter screen (AID 1346977); settings: PXR-Luc HepG2 viability, CellTiter-Fluor, 24 h; series mostly up to 92.4 µM; further: nearly all actives have a fitted effect of over 50% in size
Summary of the method: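 Tox21 qHTS format; PXR-Luc HepG2, 2,000/well, charcoal-stripped FBS 5%. Cpd exposure 24hr. Read: CellTiter-Fluor fluorescence, multiplexed with luciferase.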

[4] = Caspase-3/7 induction in HepG2 cells by small molecules, qHTS assay (AID 1346978); settings: HepG2 caspase-3/7 activation, Caspase-Glo luminescence, 17 h; series mostly up to 92.4 µM; further: nearly all actives have a fitted effect of over 15% in size
Summary of the method: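 Wild-type HepG2 cells (2,000/well) were settled 5 h at 37 C, 5% CO2, then exposed to compounds in DMSO for 17 h. Caspase-3/7 activity was read by luminescence 30 min after adding Caspase-Glo 3/7 reagent at room temperature.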

[5] = Caspase-3/7 induction in CHO-K1 cells by small molecules, qHTS cell viability counter screen (AID 1346979); settings: CellTiter-Fluor fluorescence, 17 h; series mostly up to 92.4 µM; further: nearly all actives have a fitted effect of over 35% in size
Summary of the method: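 CellTiter-Fluor viability check, qHTS format: wild-type CHO-K1, 16hr compound treatment, 1hr reagent incubation, fluorescence read.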

[6] = Caspase-3/7 induction in CHO-K1 cells by small molecules, qHTS assay (AID 1346980); settings: CHO-K1 caspase-3/7 induction, Caspase-Glo luminescence, 17 h; series mostly up to 92.4 µM; further: nearly all actives have a fitted effect of over 15% in size
Summary of the method: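 Wild-type cells were seeded at 1,500 per well and settled 5 hr at 37 C, 5% CO2, then exposed to DMSO-dissolved compounds for 17 hr. Caspase-Glo 3/7 reagent was added, and luminescence was read after 30min at room temperature.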

[7] = target: Nuclear receptor subfamily 1 group I member 2 (Homo sapiens) (UniProt O75469); experiment: Human pregnane X receptor (PXR) small molecule agonists, qHTS assay (AID 1346982); settings: PXR-Luc HepG2, CYP3A4 luciferase reporter, 24 h; series mostly up to 92.4 µM; further: nearly all actives have a fitted effect of over 35% in size
Sequence of Nuclear receptor subfamily 1 group I member 2 (Homo sapiens) (O75469 whole entry, looked up): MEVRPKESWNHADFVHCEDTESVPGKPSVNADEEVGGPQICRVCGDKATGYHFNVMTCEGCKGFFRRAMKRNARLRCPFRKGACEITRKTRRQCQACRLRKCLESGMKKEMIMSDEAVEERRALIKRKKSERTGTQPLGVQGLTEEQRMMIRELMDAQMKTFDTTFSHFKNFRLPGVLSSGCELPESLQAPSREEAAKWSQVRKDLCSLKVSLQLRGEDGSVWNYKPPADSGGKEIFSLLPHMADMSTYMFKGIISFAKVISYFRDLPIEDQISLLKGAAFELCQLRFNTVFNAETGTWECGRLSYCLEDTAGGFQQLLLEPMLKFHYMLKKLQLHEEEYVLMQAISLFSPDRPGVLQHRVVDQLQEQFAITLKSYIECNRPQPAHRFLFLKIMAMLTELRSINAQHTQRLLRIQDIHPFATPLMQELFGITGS
Summary of the method: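 Cells: HepG2 stably carrying PXR-Luc. Medium held 5% charcoal-stripped FBS. Compounds in DMSO added after 5 hr plating, incubated 24 hr, then luminescence quantified with ONE-Glo.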

[8] = target: Cytochrome P450 2D6 (Homo sapiens) (UniProt P10635); experiment: Cytochrome P450 Family 2 Subfamily D Member 6 (CYP2D6) small molecule antagonists: luciferase reporter qHTS assay (AID 1671196); settings: P450-Glo CYP2D6 enzyme assay, luciferin luminescence, 1 h; series mostly up to 115 µM; further: nearly all actives have a fitted effect of over 50% in size
Sequence of Cytochrome P450 2D6 (Homo sapiens) (P10635 whole entry, looked up): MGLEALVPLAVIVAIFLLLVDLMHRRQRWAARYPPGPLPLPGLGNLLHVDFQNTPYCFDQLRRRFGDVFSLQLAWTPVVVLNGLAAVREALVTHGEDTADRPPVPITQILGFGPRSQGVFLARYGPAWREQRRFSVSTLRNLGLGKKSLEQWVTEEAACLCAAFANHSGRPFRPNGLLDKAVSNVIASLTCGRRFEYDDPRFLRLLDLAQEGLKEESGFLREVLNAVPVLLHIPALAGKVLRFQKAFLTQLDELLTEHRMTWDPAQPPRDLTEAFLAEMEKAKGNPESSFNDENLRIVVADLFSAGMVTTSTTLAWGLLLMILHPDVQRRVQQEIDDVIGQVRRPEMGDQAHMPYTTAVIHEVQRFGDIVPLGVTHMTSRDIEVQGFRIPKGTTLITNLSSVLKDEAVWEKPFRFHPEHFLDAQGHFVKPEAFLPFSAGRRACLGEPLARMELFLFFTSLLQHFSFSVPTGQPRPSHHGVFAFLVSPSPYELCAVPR
Summary of the method: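 Enzyme and proluciferin substrate were first combined with test chemical for 10 min at room temperature. Adding NADPH regeneration solution started a 1 h reaction, stopped with luciferin detection reagent and read by luminescence 20 min later.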

[9] = target: Cytochrome P450 2C19 (Homo sapiens) (UniProt P33261); experiment: Cytochrome P450 Family 2 Subfamily C Member 19 (CYP2C19) small molecule antagonists: luciferase reporter qHTS assay (AID 1671197); settings: P450-Glo CYP2C19 enzyme, luciferin luminescence, 1 h; series mostly up to 115 µM; further: nearly all actives have a fitted effect of over 65% in size; further: potency means the concentration at half of the fitted maximal effect
Sequence of Cytochrome P450 2C19 (Homo sapiens) (P33261 whole entry, looked up): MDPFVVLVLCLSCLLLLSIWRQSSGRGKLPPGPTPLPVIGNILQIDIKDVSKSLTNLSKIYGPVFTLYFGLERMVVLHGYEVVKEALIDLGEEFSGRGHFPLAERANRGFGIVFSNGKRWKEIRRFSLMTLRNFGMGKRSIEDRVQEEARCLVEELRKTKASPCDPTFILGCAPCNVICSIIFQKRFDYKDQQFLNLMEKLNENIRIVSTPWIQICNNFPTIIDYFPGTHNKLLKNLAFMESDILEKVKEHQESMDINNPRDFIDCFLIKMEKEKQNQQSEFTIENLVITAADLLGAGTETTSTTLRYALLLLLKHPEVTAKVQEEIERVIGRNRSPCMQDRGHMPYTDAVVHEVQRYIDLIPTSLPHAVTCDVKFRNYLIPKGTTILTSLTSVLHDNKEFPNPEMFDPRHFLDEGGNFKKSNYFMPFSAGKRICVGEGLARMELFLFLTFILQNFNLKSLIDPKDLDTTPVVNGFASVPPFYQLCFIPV
Summary of the method: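 Relative luminescence units recorded 20 min after the detection reagent stopped a 1 h, 37C CYP2C19 reaction on proluciferin substrate, which was started by NADPH regeneration following 10 min room-temperature compound preincubation; ketoconazole positive control.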

[10] = target: Cytochrome P450 2C9 (Homo sapiens) (UniProt P11712); experiment: Cytochrome P450 Family 2 Subfamily C Member 9 (CYP2C9) small molecule antagonists: luciferase reporter qHTS assay (AID 1671198); settings: P450-Glo CYP2C9 enzyme assay, luciferin luminescence; series mostly up to 115 µM; further: nearly all actives have a fitted effect of over 50% in size; further: potency means the concentration at half of the fitted maximal effect
Sequence of Cytochrome P450 2C9 (Homo sapiens) (P11712 whole entry, looked up): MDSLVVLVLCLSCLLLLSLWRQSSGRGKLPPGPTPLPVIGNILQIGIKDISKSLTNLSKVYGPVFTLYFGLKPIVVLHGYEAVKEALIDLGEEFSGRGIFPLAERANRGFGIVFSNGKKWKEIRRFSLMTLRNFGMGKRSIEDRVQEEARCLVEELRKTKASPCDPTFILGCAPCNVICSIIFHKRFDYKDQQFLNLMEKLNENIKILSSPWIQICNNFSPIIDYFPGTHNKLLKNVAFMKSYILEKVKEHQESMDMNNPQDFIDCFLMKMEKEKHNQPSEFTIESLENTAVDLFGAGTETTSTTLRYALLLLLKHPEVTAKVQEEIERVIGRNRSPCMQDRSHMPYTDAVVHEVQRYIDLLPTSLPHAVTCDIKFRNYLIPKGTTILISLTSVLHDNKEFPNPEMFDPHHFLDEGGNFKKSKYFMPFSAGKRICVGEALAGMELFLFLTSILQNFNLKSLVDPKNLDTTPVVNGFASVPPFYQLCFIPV
Summary of the method: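 CYP2C9 activity was measured with a P450-Glo proluciferin substrate. Enzyme–substrate mix was held with compound for 10 min at room temperature, then NADPH regeneration solution was added for 1 h at 37C. Luciferin product was read as luminescence.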

[11] = target: Voltage-gated inwardly rectifying potassium channel KCNH2 (Homo sapiens) (UniProt Q12809); experiment: Human Ether-a-go-go-Related Gene (hERG) channel small molecule antagonists: fluorescence cell-based qHTS assay (AID 1671200); settings: hERG-U2OS cells, FluxOR thallium flux fluorescence; series mostly up to 76.8 µM;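 further: hERG-expressing U2OS cells given a thallium stimulus after FluxOR II dye loading; nearly all actives have a fitted effect of over 50% in size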
Sequence of Voltage-gated inwardly rectifying potassium channel KCNH2 (Homo sapiens) (Q12809 whole entry, looked up): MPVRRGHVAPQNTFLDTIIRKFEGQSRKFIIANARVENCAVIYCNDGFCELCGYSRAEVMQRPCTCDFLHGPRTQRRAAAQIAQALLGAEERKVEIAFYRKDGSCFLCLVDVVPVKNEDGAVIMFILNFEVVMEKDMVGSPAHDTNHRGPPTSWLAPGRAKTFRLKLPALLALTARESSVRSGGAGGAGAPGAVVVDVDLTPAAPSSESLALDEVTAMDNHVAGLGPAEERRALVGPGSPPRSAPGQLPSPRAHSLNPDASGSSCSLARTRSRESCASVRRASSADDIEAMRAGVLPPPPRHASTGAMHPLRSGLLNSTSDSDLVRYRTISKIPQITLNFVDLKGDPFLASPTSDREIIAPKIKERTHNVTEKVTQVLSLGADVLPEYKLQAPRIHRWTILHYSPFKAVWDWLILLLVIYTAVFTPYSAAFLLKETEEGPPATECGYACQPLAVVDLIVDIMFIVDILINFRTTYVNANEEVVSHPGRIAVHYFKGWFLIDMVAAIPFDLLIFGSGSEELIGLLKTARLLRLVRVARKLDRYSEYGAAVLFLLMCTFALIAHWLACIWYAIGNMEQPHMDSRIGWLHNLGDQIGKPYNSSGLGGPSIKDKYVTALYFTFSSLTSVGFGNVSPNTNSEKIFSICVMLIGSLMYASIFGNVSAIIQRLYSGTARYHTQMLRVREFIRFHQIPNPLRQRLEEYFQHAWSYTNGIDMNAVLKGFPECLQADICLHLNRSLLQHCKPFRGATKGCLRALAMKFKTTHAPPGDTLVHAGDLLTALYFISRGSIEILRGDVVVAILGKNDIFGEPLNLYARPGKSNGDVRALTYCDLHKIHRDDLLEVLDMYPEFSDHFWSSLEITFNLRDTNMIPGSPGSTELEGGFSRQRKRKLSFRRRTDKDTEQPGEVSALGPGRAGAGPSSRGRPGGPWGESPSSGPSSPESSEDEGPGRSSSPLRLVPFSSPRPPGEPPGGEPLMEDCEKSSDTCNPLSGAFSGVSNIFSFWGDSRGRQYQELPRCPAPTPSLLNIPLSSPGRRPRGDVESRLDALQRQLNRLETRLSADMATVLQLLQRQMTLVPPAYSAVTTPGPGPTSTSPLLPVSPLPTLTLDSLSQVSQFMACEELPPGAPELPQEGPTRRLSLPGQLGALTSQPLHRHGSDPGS
Summary of the method: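 Kinetic two-minute fluorescence traces, sampled at 1 s, were collected following thallium stimulus of U2OS cells (1000 per well) that had been cultured overnight at 37 C and loaded with FluxOR II.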

[12] = target: Cytochrome P450 3A4 (Homo sapiens) (UniProt P08684); experiment: Cytochrome P450 Family 3 Subfamily A Member 4 (CYP3A4) small molecule antagonists: luciferase reporter qHTS assay (AID 1671201); settings: P450-Glo CYP3A4 enzyme, luciferin luminescence, 1 h; series mostly up to 115 µM; further: nearly all actives have a fitted effect of over 50% in size; further: potency means the concentration at half of the fitted maximal effect
Sequence of Cytochrome P450 3A4 (Homo sapiens) (P08684 whole entry, looked up): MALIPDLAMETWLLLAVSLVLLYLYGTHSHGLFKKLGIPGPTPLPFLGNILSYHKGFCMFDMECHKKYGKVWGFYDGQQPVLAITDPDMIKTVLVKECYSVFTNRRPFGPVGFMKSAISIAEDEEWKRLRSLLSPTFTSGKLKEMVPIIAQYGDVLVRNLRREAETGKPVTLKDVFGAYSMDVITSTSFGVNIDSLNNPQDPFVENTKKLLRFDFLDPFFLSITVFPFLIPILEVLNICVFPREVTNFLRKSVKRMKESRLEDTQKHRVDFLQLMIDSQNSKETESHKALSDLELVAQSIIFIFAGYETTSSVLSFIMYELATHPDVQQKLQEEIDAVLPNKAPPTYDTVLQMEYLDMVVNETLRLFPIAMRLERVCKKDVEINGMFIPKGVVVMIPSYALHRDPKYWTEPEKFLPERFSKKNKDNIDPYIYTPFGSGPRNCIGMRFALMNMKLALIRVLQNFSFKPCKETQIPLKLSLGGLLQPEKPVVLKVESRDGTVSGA
Summary of the method: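 Proluciferin-to-luciferin conversion by CYP3A4, NADPH-regenerated, 1 h RT; luminescence read as RLU. Ketoconazole as control.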

[13] = Caspase-3/7 induction in HepG2 cells by small molecules, qHTS cell viability counter screen (AID 1346981); settings: CellTiter-Fluor fluorescence, 17 h; series mostly up to 92.4 µM; further: nearly all actives have a fitted effect of over 30% in size
Summary of the method: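 Cell viability is measured as a cytotoxicity counter screen alongside the Caspase-Glo 3/7 readout in identical wells. Wild-type HepG2 cells are treated with test compounds for 16 hr at 37 C before CellTiter-Fluor addition and a 1-hr incubation.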

[14] = target: Nuclear receptor subfamily 1 group I member 2 (Rattus norvegicus) (UniProt Q9R1A7); experiment: Rat pregnane X receptor (rPXR) activation by small molecules, qHTS assay (AID 1346983); settings: rPXR luciferase reporter cells, One-Glo luminescence, 24 h; max activation: stronger effect = higher value; further: nearly all actives have a fitted effect of over 20% in size
Sequence of Nuclear receptor subfamily 1 group I member 2 (Rattus norvegicus) (Q9R1A7 whole entry, looked up): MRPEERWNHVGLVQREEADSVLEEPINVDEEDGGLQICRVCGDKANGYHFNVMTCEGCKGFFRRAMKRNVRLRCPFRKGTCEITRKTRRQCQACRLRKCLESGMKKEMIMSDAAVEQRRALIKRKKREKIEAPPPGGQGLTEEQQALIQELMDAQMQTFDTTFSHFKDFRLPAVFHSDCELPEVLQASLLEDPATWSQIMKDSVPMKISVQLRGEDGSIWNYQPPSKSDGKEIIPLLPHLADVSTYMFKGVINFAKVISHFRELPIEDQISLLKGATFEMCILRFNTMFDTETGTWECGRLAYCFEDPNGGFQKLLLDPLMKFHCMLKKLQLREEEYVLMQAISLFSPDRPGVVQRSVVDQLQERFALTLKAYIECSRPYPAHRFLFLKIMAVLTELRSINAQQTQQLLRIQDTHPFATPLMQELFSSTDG
Summary of the method: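 Cell-based rPXR luciferase reporter assay, 2,000 cells per well, rested 5hr at 37 C before compound addition in DMSO, then 24 hr at 37 C. One-Glo reagent was added and luminescence read after 30 min at room temperature.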

[15] = target: Nuclear receptor subfamily 1 group I member 2 (Homo sapiens) (UniProt O75469); experiment: CYP3A4 induction through human pregnane X receptor (PXR) by small molecules, qHTS assay (AID 1346984); settings: DPX-2 HepG2 PXR, CYP3A4-luciferin luminescence, 24 h; series mostly up to 46.1 µM; further: nearly all actives have a fitted effect of over 40% in size
Summary of the method: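 Quantitative HTS in DPX-2 cells, i.e. HepG2 transfected with PXR response element and CYP3A4-promoter luciferase. Compounds in DMSO incubated 24hr at 37C; then P450-Glo CYP3A4 substrate, 3uM final, 3hr; One-Glo luminescence.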

[16] = target: Cytochrome P450 1A2 (Homo sapiens) (UniProt P05177); experiment: Cytochrome P450 Family 1 Subfamily A Member 2 (CYP1A2) small molecule antagonists: luciferase reporter qHTS assay (AID 1671199); settings: P450-Glo CYP1A2 enzyme, luciferin luminescence, 1 h; series mostly up to 115 µM; further: nearly all actives have a fitted effect of over 50% in size; further: potency means the concentration at half of the fitted maximal effect
Sequence of Cytochrome P450 1A2 (Homo sapiens) (P05177 whole entry, looked up): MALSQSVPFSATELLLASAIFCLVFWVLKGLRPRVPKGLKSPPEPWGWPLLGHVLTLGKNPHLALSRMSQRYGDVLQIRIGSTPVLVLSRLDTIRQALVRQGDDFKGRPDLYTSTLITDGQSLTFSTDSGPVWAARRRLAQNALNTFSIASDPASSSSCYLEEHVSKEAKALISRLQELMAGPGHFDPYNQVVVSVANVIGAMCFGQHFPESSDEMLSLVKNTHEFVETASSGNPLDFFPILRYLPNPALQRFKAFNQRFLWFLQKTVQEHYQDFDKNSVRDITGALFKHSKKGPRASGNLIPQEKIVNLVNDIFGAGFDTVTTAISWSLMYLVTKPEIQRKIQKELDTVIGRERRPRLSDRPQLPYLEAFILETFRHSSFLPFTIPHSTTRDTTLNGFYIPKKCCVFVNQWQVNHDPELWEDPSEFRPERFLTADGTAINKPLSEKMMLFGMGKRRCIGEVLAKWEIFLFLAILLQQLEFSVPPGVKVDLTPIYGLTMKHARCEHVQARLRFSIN
Summary of the method: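 Compounds were incubated with CYP1A2 and a luminogenic proluciferin substrate for 10 min at room temperature before the reaction was started with NADPH regeneration solution. After 1 h, detection reagent was added and light output, proportional to CYP activity, was recorded.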
On the % scale 0 is the no-effect control and ±100 the full control effect.

CCCCC[Si](OCC)(OCC)OCC
active: Potency [9] 25.2 µM | Potency [10] 31.7 µM | Potency [12] 12.6 µM
inactive: outcome [1] | outcome [2] | Potency [3] | outcome [4] | Potency [5] | outcome [6] | Potency [7] | Potency [8] | Potency [11]

CCC1Nc2cc(Cl)c(S(N)(=O)=O)cc2S(=O)(=O)N1 (stereo not drawn)
inactive: outcome [1] | outcome [2] | Potency [3] | outcome [4] | outcome [6] | Potency [13] | Potency [7] | max activation [14] -2.65% | outcome [15] | Potency [8] | Potency [10] | Potency [16] | Potency [11] | Potency [12]

CC(=O)c1ccc2c(c1)CCCC2
active: Potency [16] 35.6 µM
inactive: outcome [1] | outcome [2] | outcome [4] | Potency [5] | outcome [6] | Potency [13] | Potency [7] | Potency [8] | Potency [10] | Potency [11]

CC(=O)OC(C)(C)Cc1ccccc1
inactive: outcome [1] | outcome [2] | outcome [4] | outcome [6] | Potency [13] | Potency [7] | Potency [8] | Potency [9] | Potency [10] | Potency [16] | Potency [12]

CC(C)COC(=O)/C=C/c1ccccc1
inactive: outcome [1] | outcome [2] | outcome [4] | Potency [5] | outcome [6] | Potency [7] | Potency [8] | Potency [12]
active: Potency [16] 28.3 µM

CCCCCCCCCCCCCCCCI
inactive: activity change, negative = cytotoxicity [1] 0.0425% [at 15.8 µM] | activation [2] 1.65% [at 15.8 µM] | caspase activation [4] 0.99% [at 19 µM] | activity change, negative = cytotoxicity [5] 4.85% [at 19 µM] | caspase-3/7 activation [6] -0.405% [at 19 µM] | activity change, negative = cytotoxicity [13] 7.09% [at 19 µM] | activation [7] 0.718% [at 19 µM] | activity change, negative = inhibition [8] -2.1% [at 23.6 µM] | activity change, negative = inhibition [9] -28.1% [at 23.6 µM] | activity change, negative = inhibition [10] -1.09% [at 23.6 µM] | activity change, negative = inhibition [16] -13.6% [at 23.6 µM] | activity change, negative = inhibition [11] 0.683% [at 15.8 µM] | activity change, negative = inhibition [12] -0.102% [at 23.6 µM]

Cc1ccc(C(=O)C(=O)O)cc1C
active: Potency [16] 30.9 µM
inactive: outcome [1] | outcome [2] | Potency [3] | outcome [4] | outcome [6] | Potency [13] | Potency [7] | Potency [8] | Potency [9] | Potency [10] | Potency [11] | Potency [12]

CCCCCCCC/C=C\CCCCCCCC(=O)OC[C@@H](O)[C@H]1OC[C@H](O)[C@H]1O
active: Potency [10] 31.7 µM
inactive: outcome [1] | outcome [2] | outcome [4] | Potency [5] | outcome [6] | Potency [7] | Potency [8] | Potency [16] | Potency [11]

Reference: PubChem BioAssay (Tox21)
